# Data taken from PubChem BioAssay (Tox21).
# Where “and” joins values, the source holds several entries; their conditions need not be identical. Equal entries are not always repeated. Records with an inconclusive call do not appear. Unmarked numbers belong to inactive results. Calls of active or inactive are those of the source. The call rests on the fitted dose curve; in most records, active means well fitted activation curve with a large enough effect in the signal ratio in the repeat runs (not every such curve was filed as active); inconclusive means weak or mixed curves; inactive means flat fitted curve, though single readings scatter; the % refers to the signal ratio.
# Assay: qHTS assay to identify small molecule agonists of the TGF-beta/Smad signaling pathway (AID 1346859)
# Details: SBE-bla HEK293T, TGF-beta/Smad beta-lactamase reporter, 5 h; series mostly up to 76.8 µM
# Description: U.S. Tox21 Program National Center for Advancing Translational Sciences [NCATS] NIH Chemical Genomics Center [NCGC] U.S. Environmental Protection Agency [EPA] National Institutes of Environmental Health Sciences [NIEHS] National Toxicology Program [NTP] U.S. Food and Drug Administration [FDA] Tox21 Assay Overview: Transforming growth factor beta (TGF-beta) superfamily consists of a large number of structurally related dimeric proteins that act as hormones or local mediators in regulating a wide range of biological functions. This superfamily includes TGF-betas themselves, the bone morphogenetic proteins (BMPs) and the activins. These ligands induce oligomerization of serine/threonine receptor kinases and phosphorylate the cytoplasmic signaling molecules of Smad protein family. CellSensor SBE-bla HEK 293T cell line (Life Technologies, Carlsbad, CA), responsive to TGF-beta was used to screen Tox21 10K compound library for identification of agonists/antagonists of the Smad signaling pathway. This cell line contains a beta-lactamase reporter gene under control of the Smad binding element (SBE) stably integrated into HEK 293T cells.
# Tox21 Assay Protocol Summary: SBE-bla HEK 293T cells were dispensed at 4,000/well in 6 uL of assay medium into black wall/clear-bottom 1536-well plates using a Multidrop Combi (ThermoFisher Scientific, Waltham, MA) dispenser. After the assay plates were incubated at 37 C and 5% CO2 for an overnight, 23 nL of compounds dissolved in DMSO, positive controls or DMSO only was transferred to the assay plate by a Pintool station (Kalypsys, San Diego, CA). The assay plates were incubated at 37 C and 5% CO2 for 5 hr. One uL of LiveBLAzer B/G FRET substrate (Life Technologies) was added using a Flying Reagent Dispenser (Aurora Discovery, San Diego, CA) and the plates were incubated at room temperature for 2 hr. Fluorescence intensity (405 nm excitation, 460 nm and 530 nm emissions) was measured using an Envision plate reader (PerkinElmer, Shelton, CT).
# On the % scale 0 is the no-effect control and ±100 the full control effect.
Compound,outcome,activation
O=C(O)c1cc(=O)c2c(OCC(O)COc3cccc4oc(C(=O)O)cc(=O)c34)cccc2o1,inactive,–
CCCCC(CC)COC(=O)C(C#N)=C(c1ccccc1)c1ccccc1 (stereo not given),inactive,–
Cc1ccc(N(C)C)cc1,inactive,–
CCCCCCOCCO,inactive,–
CSCCC=O,inactive,–
CCCCOC(=O)COc1ccc(Cl)cc1Cl,inactive,–
Oc1cccc2ccccc12,inactive,–
O=C(O)c1cc(O)c(O)c(O)c1,inactive,–
O=C=NCCCCCCN=C=O,inactive,–
C#CCN(C)Cc1ccccc1,inactive,–
CC(=O)CC(=O)Nc1ccccc1,inactive,–
CCCCCCCCCCCCOCCO,inactive,–
C=CCNC(N)=S,inactive,–
Nc1ccccc1[N+](=O)[O-],inactive,–
O=c1[nH]nnc2ccccc12,inactive,–
CCCC(C)=O,inactive,–
COc1ccc(Nc2ccccc2)c(C)c1,inactive,–
CCOC(=O)NNc1nncc2ccccc12,inactive,–
CC(=O)CC(=O)Nc1ccccc1C,inactive,–
C=CCOC(=O)c1ccccc1C(=O)OCC=C,inactive,–

Compound,outcome,activation
CN(C)CCCN,inactive,–
CC(O)COCC(C)O (stereo not given),inactive,–
C=C(C)C(=O)O[C@H]1C[C@@H]2CC[C@@]1(C)C2(C)C,inactive,–
CCN(CC)CCCC(C)Nc1ccnc2cc(Cl)ccc12 (stereo not given),–,1.95% [at 6.97 µM] and -1.03% [at 15.8 µM]
O=P(OC(CCl)CCl)(OC(CCl)CCl)OC(CCl)CCl,inactive,–
CC1=CC(=O)NS(=O)(=O)O1,inactive,–
CCCCC(CC)CO (stereo not given),inactive,–
COCCCOc1ccnc(CS(=O)c2nc3ccccc3[nH]2)c1C (stereo not given),inactive,–
ON=C1CCCCC1,inactive,–
CCCCCC1=CCCC1=O,inactive,–
CN(C)CCC(c1ccc(Cl)cc1)c1ccccn1 (stereo not given),inactive,–
COS(C)(=O)=O,inactive,–
CCCCCCCC(=O)OC,inactive,–
OCc1cccnc1,inactive,–
CCCSc1ccc2nc(NC(=O)OC)[nH]c2c1,inactive,–
N[C@@H](Cc1cc(I)c(Oc2cc(I)c(O)c(I)c2)c(I)c1)C(=O)O,inactive,–
CN(C)CCC(c1ccccc1)c1ccccn1 (stereo not given),inactive,–
O=[N+]([O-])c1ccc(/C=C/c2ccc([N+](=O)[O-])cc2S(=O)(=O)O)c(S(=O)(=O)O)c1,inactive,–
O=C(O)CCCCCCCCCCC(=O)O,inactive,–
O=S1(=O)CC=CC1,inactive,–
